# PubChem BioAssay (Tox21)
# Records with an inconclusive call do not appear. A call without a number means that no potency is given here. Active and inactive are the calls of the source. Unless noted, calls follow the shape of the dose curve; as a rule, active = well fitted curve in the direction sought with a large enough effect in the repeat runs; inconclusive = weak or mixed curves; inactive = no such curve, though single readings can be large; an effect the other way counts as inactive or inconclusive.
# How the values were obtained:
# [1] = qHTS assay for small molecule agonists of the p53 signaling pathway (AID 651631; calls by dose curve; also: nearly all actives have a fitted effect of over 15% in size)
# Method in brief: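 HCT-116 cells carrying a stable p53 response element–beta-lactamase reporter were plated, rested 5 h at 37 °C, then exposed to compound in DMSO for 16 h at 37 °C; reporter activity was read as FRET substrate fluorescence after 2 h at room temperature.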
# [2] = qHTS assay for small molecules that induce genotoxicity in human embryonic kidney cells expressing luciferase-tagged ATAD5 (AID 651632); also: nearly all actives have a fitted effect of over 15% in size
# Method in brief: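 ATAD5-luc HEK293T, 2,000 cells/well; cpd or DMSO pin-transferred; 16 hr, 37C/5% CO2; Amplite 30 min RT; luminescence.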
# [3] = qHTS assay for small molecule agonists of the p53 signaling pathway - cell viability (AID 651633; calls by dose curve; also: nearly all actives have a fitted effect of over 30% in size; also: potency is read from the fitted curve at half-maximal effect)
# Method in brief: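 Viability counter-read: CellTiter-Glo luminescence (30 min, room temperature) in the same p53RE-bla plates. These plates had been exposed to compounds for 16 h at 37 C.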
# [4] = qHTS assay for small molecules that induce genotoxicity in human embryonic kidney cells expressing luciferase-tagged ATAD5 - cell viability (AID 651634; calls by dose curve; also: nearly all actives have a fitted effect of over 25% in size; also: potency is read from the fitted curve at half-maximal effect)
# Method in brief: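 Fluorescence from CellTiter-Fluor, reporting protease activity within live cells, served as the viability read-out. HEK293T cells carrying luciferase-tagged ATAD5 had been treated with compound for 15.5 hr at 37C.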
# [5] = qHTS assay for small molecule disruptors of the mitochondrial membrane potential - cell viability (AID 720634; calls by dose curve;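 also: human HepG2 liver cancer cells; series mostly up to about 83 µM; nearly all actives have a fitted effect of over 20% in size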)
# Method in brief: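 Cells: HepG2, 2,000/well, attached overnight. Compound 1 hr, 37 C/5% CO2. +m-MPI dye, +CellTiter-Glo 30 min RT. Readout: luminescence (ATP).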
# [6] = qHTS assay for small molecule disruptors of the mitochondrial membrane potential (AID 720635)
# Method in brief: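 Mitochondrial membrane potential tracked with Mito-MPS dye, red aggregates (ex 540/em 590 nm) against green monomers (ex 490/em 535 nm). Compound treatment 1 hr at 37C, dye 30 min in HepG2.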
# [7] = qHTS assay to test for compound auto fluorescence at 590 nm (red) in HepG2 cells (AID 720674)
# Method in brief: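 We screened compounds on adherent HepG2 cells, incubating them for an hour at 37 C in 5% CO2 before reading emission at 590 nm under 540 nm excitation; values reflect equivalence to Rose Bengal sodium fluorescence.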
# [8] = qHTS assay to test for compound auto fluorescence at 535 nm (green) in HepG2 cells (AID 720675)
# [9] = qHTS assay to test for compound auto fluorescence at 460 nm (blue) in HEK293 cells (AID 720678)
# Method in brief: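 Blue-channel (Ex/Em 405/460 nm) intensity measured in HEK293 cultures after overnight compound exposure at 37C; signal expressed relative to triamterene. Cells plated 2,000 per well in 10% dialyzed FBS medium and allowed 4-5 hr to attach.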
# [10] = qHTS assay to test for compound auto fluorescence at 590 nm (red) in HEK293 cells (AID 720679)
# Method in brief: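 Red-channel autofluorescence (Ex/Em 540/590 nm; Rose Bengal sodium reference) was measured after overnight 37C, 5% CO2 exposure of attached HEK293 cells, 2,000 per well in medium with 10% dialyzed FBS.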
# [11] = qHTS assay to test for compound auto fluorescence at 535 nm (green) in HEK293 cells (AID 720680)
# [12] = qHTS assay to test for compound auto fluorescence at 460 nm (blue) in HEK293 cell free culture (AID 720681)
# Method in brief: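 Blue fluorescence (Ex 405/Em 460 nm, triamterene-equivalent) was read immediately after pin transfer of compound or DMSO into medium (DMEM, 10% FBS) without cells.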
# [13] = qHTS assay to test for compound auto fluorescence at 535 nm (green) in HEK293 cell free culture (AID 720682)
# Method in brief: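 Read-out: 485/535 nm fluorescence intensity, calibrated against fluorescein. Medium only (DMEM + 10% FBS, no cells); test compound or DMSO vehicle added by pintool before plate reading.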
# [14] = qHTS assay to test for compound auto fluorescence at 590 nm (red) in HEK293 cell free culture (AID 720683)
# Method in brief: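 Red-channel autofluorescence of compounds in culture medium (DMEM, 10% FBS), no cells, measured at 540/590 nm. Rose Bengal sodium is the reference fluorophore for equivalence.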
# [15] = qHTS assay to test for compound auto fluorescence at 590 nm (red) in HepG2 cell free culture (AID 720684)
# Method in brief: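 Plate contents were MEM with 10% FBS plus test compound or DMSO, no cells. Fluorescence was recorded with 540 nm excitation and 590 nm emission.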
# [16] = qHTS assay to test for compound auto fluorescence at 460 nm (blue) in HepG2 cell free culture (AID 720685)
# Method in brief: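 Compound (23 nL) or DMSO pinned into cell-free MEM with 10% FBS; blue fluorescence read at 405/460 nm excitation/emission, expressed as auto-fluorescence equivalency to triamterene.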
# [17] = qHTS assay to test for compound auto fluorescence at 535 nm (green) in HepG2 cell free culture (AID 720686)
# [18] = qHTS assay to test for compound auto fluorescence at 460 nm (blue) in HepG2 cells (AID 720687)
# Method in brief: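 Blue-channel autofluorescence (Ex/Em 405/460 nm, triamterene-equivalent) was measured after 1 hr compound exposure at 37 C, 5% CO2. Cells were HepG2, plated overnight at 37 C in MEM plus 10% FBS.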
# [19] = molecular target: Glucocorticoid receptor (Homo sapiens) (UniProt P04150); assay: qHTS assay to identify small molecule agonists of the glucocorticoid receptor (GR) signaling pathway (AID 720691; active = well fitted activation curve with a large enough effect in the signal ratio in the repeat runs, not every such curve was filed as active; the % refers to the signal ratio)
# Chain of Glucocorticoid receptor (Homo sapiens) (P04150 whole entry, looked up): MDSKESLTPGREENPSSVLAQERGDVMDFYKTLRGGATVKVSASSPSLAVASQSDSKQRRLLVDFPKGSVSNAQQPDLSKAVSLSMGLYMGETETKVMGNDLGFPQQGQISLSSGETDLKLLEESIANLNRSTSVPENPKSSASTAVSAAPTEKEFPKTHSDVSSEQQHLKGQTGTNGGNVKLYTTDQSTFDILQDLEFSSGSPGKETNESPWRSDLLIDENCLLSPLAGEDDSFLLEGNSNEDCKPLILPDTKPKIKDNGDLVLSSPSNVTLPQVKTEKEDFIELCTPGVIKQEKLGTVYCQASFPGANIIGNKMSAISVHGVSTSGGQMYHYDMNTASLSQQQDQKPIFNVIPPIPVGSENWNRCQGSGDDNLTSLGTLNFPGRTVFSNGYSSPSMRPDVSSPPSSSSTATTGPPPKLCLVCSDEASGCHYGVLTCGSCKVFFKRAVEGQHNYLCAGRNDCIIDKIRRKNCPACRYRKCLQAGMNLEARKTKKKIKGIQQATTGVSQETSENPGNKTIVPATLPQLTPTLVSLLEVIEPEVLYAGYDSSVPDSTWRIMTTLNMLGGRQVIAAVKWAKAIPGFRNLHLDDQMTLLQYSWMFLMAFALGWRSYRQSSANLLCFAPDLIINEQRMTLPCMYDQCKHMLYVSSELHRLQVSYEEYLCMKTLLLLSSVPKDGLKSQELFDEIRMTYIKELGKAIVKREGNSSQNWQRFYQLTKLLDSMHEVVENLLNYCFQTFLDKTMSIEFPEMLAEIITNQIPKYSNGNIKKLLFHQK
# Method in brief: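 Fluorescence intensity from LiveBLAzer B/G FRET substrate (2 h, room temperature) reports beta-lactamase expression driven by the glucocorticoid response element in GR-bla HeLa cells after 18 h compound exposure at 37 C.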
# [20] = molecular target: Glucocorticoid receptor (Homo sapiens) (UniProt P04150); assay: qHTS assay to identify small molecule antagonists of the glucocorticoid receptor (GR) signaling pathway (AID 720692; active = well fitted inhibition curve with a large enough effect in the signal ratio in the repeat runs, not every such curve was filed as active; the % refers to the signal ratio; also: potency is read from the fitted curve at half-maximal effect)
# Method in brief: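 HeLa GR-bla cells; cmpd + dex 5 nM final, 18 h 37 C; LiveBLAzer B/G FRET substrate 2 h RT; fluorescence intensity read. Antagonist mode, qHTS.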
# [21] = qHTS assay to identify small molecule antagonists of the glucocorticoid receptor (GR) signaling pathway - cell viability counter screen (AID 720693); also: nearly all actives have a fitted effect of over 55% in size; also: potency is read from the fitted curve at half-maximal effect
# [22] = qHTS assay for identifying genotoxic compounds that show differential cytotoxicity against isogenic chicken DT40 cell lines with known DNA damage response pathways - wild type cell line (AID 743012); also: potency is read from the fitted curve at half-maximal effect; nearly all actives have a fitted effect of over 60% in size
# Method in brief: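 Wild type DT40, 300 cells/well, ~0.5 h settle at 37 C/5% CO2; compounds in DMSO added by pintool; 40 h at 37 C/5% CO2; CellTiter-Glo, 30 min RT; luminescence.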
# [23] = qHTS assay for identifying genotoxic compounds that show differential cytotoxicity against isogenic chicken DT40 cell lines with known DNA damage response pathways - Rev3 mutant cell line (AID 743014); also: potency is read from the fitted curve at half-maximal effect; nearly all actives have a fitted effect of over 55% in size
# [24] = qHTS assay for identifying genotoxic compounds that show differential cytotoxicity against isogenic chicken DT40 cell lines with known DNA damage response pathways - Rad54/Ku70 mutant cell line (AID 743015); also: potency is read from the fitted curve at half-maximal effect; nearly all actives have a fitted effect of over 60% in size
# [25] = qHTS assay to identify small molecule antagonists of the androgen receptor (AR) signaling pathway - cell viability counter screen (AID 743033; also: nearly all actives have a fitted effect of over 45% in size; also: potency is read from the fitted curve at half-maximal effect)
# [26] = qHTS assay to identify small molecule antagonists of the thyroid receptor (TR) signaling pathway - cell viability counter screen (AID 743064); also: nearly all actives have a fitted effect of over 50% in size; also: potency is read from the fitted curve at half-maximal effect
# Method in brief: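 GH3.TRE-Luc rat pituitary cells carrying a TRE-luciferase reporter were treated with compound plus 1 nM T3 (final) for 23.5 h at 37 °C. Viability was then read in the same wells by CellTiter-Fluor fluorescence after a further 30 min.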
# [27] = test system: thyroid hormone receptor (rat, GH3 cells); assay: qHTS assay to identify small molecule agonists of the thyroid receptor (TR) signaling pathway (AID 743066; calls by dose curve)
# [28] = molecular target: Estrogen receptor (Homo sapiens) (UniProt P03372); assay: qHTS assay to identify small molecule antagonists of the estrogen receptor alpha (ER-alpha) signaling pathway (AID 743069; active = well fitted curve in the direction sought with a large enough effect in the signal ratio in the repeat runs, not every such curve was filed as active; the % refers to the signal ratio)
# Chain of Estrogen receptor (Homo sapiens) (P03372 whole entry, looked up): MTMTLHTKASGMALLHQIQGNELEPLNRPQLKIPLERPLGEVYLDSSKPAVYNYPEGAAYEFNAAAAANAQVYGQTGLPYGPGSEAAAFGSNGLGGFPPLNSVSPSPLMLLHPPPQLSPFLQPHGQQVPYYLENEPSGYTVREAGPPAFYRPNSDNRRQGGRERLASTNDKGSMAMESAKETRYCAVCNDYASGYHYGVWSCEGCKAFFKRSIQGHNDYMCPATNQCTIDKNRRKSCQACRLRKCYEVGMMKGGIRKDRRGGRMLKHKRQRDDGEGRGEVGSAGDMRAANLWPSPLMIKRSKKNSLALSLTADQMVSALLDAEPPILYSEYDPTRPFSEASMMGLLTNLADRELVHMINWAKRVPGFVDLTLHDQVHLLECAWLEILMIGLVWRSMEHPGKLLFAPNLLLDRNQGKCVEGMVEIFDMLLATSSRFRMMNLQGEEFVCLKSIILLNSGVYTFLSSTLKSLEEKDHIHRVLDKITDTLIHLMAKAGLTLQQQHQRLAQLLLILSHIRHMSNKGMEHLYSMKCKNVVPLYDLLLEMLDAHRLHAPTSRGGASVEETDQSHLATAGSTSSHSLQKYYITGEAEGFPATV
# Method in brief: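 Compound effects are measured against 17beta-estradiol stimulation in HEK293 cells with a UAS-controlled beta-lactamase reporter for ER-alpha. Exposure lasts 18 hr at 37C; LiveBLAzer B/G FRET substrate follows for 2 hr at room temperature.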
# [29] = qHTS assay to identify small molecule antagonists of the estrogen receptor alpha (ER-alpha) signaling pathway - cell viability counter screen (AID 743074; calls by dose curve;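 also: HEK293 cells carrying ER-alpha-UAS-bla reporter stimulated with 17beta-estradiol; nearly all actives have a fitted effect of over 45% in size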; also: potency is read from the fitted curve at half-maximal effect)
# [30] = molecular target: Estrogen receptor (Homo sapiens) (UniProt P03372); assay: qHTS assay to identify small molecule agonists of the estrogen receptor alpha (ER-alpha) signaling pathway (AID 743075; calls by dose curve)
# [31] = molecular target: Estrogen receptor (Homo sapiens) (UniProt P03372); assay: qHTS assay to identify small molecule agonists of the estrogen receptor alpha (ER-alpha) signaling pathway using the BG1 cell line (AID 743079); also: nearly all actives have a fitted effect of over 20% in size
# [32] = qHTS assay to identify small molecule antagonists of the estrogen receptor alpha (ER-alpha) signaling pathway using the BG1 cell line (AID 743080; calls by dose curve;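 also: BG1 cells stimulated with 17beta-estradiol alongside compound; series mostly up to about 70 µM; nearly all actives have a fitted effect of over 25% in size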)
# Method in brief: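 Luciferase inhibition measured with ONE-Glo after 30 min at RT in BG1Luc4E2 cells given test compounds and 17beta-estradiol for 21.5 h at 37 C; CellTiter-Fluor viability read in the same wells beforehand.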
# [33] = molecular target: Aromatase (Homo sapiens) (UniProt P11511); assay: qHTS assay to identify aromatase inhibitors (AID 743083); also: series mostly up to about 70 µM; nearly all actives have a fitted effect of over 55% in size
# Chain of Aromatase (Homo sapiens) (P11511 whole entry, looked up): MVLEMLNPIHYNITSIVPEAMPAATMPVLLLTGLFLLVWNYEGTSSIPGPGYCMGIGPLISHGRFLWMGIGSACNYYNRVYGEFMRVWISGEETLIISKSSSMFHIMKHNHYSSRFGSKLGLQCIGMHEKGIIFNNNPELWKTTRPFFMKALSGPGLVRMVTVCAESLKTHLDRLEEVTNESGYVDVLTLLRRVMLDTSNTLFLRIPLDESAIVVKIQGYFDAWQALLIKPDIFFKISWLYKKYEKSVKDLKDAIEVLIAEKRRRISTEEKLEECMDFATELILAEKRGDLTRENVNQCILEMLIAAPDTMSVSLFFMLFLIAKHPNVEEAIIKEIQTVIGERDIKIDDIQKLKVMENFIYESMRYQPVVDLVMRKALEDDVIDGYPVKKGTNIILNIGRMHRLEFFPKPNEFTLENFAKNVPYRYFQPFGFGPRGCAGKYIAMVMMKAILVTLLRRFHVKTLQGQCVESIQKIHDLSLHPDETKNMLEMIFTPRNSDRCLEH
# [34] = qHTS assay to identify aromatase inhibitors - cell viability counter screen (AID 743084);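 also: cells stimulated with testosterone during compound exposure; nearly all actives have a fitted effect of over 55% in size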
# [35] = molecular target: Peroxisome proliferator-activated receptor gamma (Homo sapiens) (UniProt P37231); assay: qHTS assay to identify small molecule agonists of the peroxisome proliferator-activated receptor gamma (PPARg) signaling pathway (AID 743094; active = well fitted activation curve with a large enough effect in the signal ratio in the repeat runs, not every such curve was filed as active; the % refers to the signal ratio)
# Chain of Peroxisome proliferator-activated receptor gamma (Homo sapiens) (P37231 whole entry, looked up): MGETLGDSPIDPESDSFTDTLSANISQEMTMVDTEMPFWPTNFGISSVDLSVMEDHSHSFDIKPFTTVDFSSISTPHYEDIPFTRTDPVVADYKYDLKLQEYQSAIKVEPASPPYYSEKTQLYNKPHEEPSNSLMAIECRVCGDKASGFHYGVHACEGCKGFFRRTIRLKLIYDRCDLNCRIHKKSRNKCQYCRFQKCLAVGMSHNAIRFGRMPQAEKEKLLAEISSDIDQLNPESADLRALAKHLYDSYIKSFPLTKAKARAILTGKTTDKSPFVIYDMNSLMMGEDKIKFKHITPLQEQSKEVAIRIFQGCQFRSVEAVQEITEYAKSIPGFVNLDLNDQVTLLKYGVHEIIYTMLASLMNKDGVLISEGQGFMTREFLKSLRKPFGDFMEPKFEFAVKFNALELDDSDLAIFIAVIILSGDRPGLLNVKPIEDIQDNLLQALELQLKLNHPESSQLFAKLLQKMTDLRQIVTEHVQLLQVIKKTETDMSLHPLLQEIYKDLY
# Method in brief: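 Beta-lactamase FRET fluorescence was the read-out after a 1 h room-temperature substrate step, following 17 h compound treatment at 37C of HEK293H cells expressing a UAS-driven bla reporter responsive to PPARg.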
# [36] = molecular target: Androgen receptor (Homo sapiens) (UniProt P10275); assay: qHTS assay to identify small molecule antagonists of the androgen receptor (AR) signaling pathway (AID 743035; active = well fitted inhibition curve with a large enough effect in the signal ratio in the repeat runs, not every such curve was filed as active; the % refers to the signal ratio; also: potency is read from the fitted curve at half-maximal effect)
# Chain of Androgen receptor (Homo sapiens) (P10275 whole entry, looked up): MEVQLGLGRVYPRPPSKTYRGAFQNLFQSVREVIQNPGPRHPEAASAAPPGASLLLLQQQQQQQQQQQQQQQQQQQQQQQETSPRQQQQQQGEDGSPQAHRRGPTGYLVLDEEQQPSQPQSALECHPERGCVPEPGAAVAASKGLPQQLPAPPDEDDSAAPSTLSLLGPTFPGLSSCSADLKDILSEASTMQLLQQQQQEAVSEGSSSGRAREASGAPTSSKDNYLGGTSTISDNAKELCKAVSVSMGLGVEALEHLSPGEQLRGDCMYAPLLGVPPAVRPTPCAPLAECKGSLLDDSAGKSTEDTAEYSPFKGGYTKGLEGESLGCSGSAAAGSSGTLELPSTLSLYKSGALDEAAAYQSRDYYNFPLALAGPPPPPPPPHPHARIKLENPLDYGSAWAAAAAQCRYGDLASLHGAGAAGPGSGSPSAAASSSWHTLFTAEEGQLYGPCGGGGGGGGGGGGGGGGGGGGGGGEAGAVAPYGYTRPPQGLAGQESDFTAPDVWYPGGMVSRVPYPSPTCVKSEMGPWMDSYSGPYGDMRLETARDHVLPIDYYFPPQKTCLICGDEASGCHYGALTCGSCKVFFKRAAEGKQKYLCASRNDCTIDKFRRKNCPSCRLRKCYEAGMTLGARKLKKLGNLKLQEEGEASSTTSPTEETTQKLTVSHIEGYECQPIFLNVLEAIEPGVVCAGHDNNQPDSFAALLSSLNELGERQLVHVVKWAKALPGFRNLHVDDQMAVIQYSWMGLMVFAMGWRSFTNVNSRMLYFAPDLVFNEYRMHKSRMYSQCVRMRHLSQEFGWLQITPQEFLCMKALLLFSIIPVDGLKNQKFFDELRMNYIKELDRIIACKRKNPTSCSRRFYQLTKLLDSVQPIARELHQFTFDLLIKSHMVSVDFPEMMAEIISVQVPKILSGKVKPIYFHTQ
# Method in brief: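 Fluorescence from a beta-lactamase FRET substrate (LiveBLAzer B/G, 2 h, room temperature) measured inhibition of R1881-stimulated signaling in GeneBLAzer AR-UAS-bla HEK293 cells exposed to compound for 16 h at 37C.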
# [37] = molecular target: Androgen receptor (Homo sapiens) (UniProt P10275); assay: qHTS assay to identify small molecule agonists of the androgen receptor (AR) signaling pathway (AID 743036; active = well fitted activation curve with a large enough effect in the signal ratio in the repeat runs, with a control signal flat, not every such curve was filed as active; the % refers to the signal ratio)
# Method in brief: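 HEK293 cells stably carrying a UAS-driven beta-lactamase reporter (GeneBLAzer AR-UAS-bla-GripTite) were plated at 2,000 cells/well, rested 4 h at 37C, then exposed to compounds in DMSO for 16 h. LiveBLAzer B/G FRET substrate was added for 2 h at room temperature; fluorescence read.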
# [38] = molecular target: Androgen receptor (Homo sapiens) (UniProt P10275); assay: qHTS assay to identify small molecule agonists of the androgen receptor (AR) signaling pathway using the MDA cell line (AID 743040; also: nearly all actives have a fitted effect of over 20% in size)
# Method in brief: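 After a 5 h incubation at 37C and 0% CO2, MDA-kb2 reporter cells were dosed with compounds in DMSO and kept 16 h under the same conditions. Luciferase activity was then read as luminescence with ONE-Glo.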
# [39] = qHTS assay to identify small molecule antagonists of the thyroid receptor (TR) signaling pathway (AID 743065)
# Method in brief: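 Antagonism measured as loss of luciferase signal in GH3 cells stably carrying a TRE-luciferase reporter, co-treated with compound and T3 (1 nM final) for 23.5 h at 37 C. Viability was read in the same well by CellTiter-Fluor.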
# [40] = qHTS assay to identify small molecule antagonists of the estrogen receptor alpha (ER-alpha) signaling pathway using the BG1 cell line - cell viability counter screen (AID 743081);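 also: compound given together with 17beta-estradiol as the ER stimulus; series mostly up to about 70 µM; nearly all actives have a fitted effect of over 45% in size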
# [41] = qHTS assay to identify small molecule that activate the aryl hydrocarbon receptor (AhR) signaling pathway - cell viability counter screen (AID 743086); also: potency is read from the fitted curve at half-maximal effect; nearly all actives have a fitted effect of over 45% in size
# Method in brief: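 Cytotoxicity counter screen: CellTiter-Fluor signal (30 min, 37 C) in 4000 HepG2 cells/well carrying the DRE-luciferase reporter, following 24 h compound exposure at 37 C.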
smiles,measurement,setting,value
CCC(=O)O[C@H]1[C@@H](N2CCCCC2)C[C@H]2[C@@H]3CC[C@H]4C[C@H](OC(C)=O)[C@@H](N5CCCCC5)C[C@]4(C)[C@H]3CC[C@@]21C,Potency,[1],inactive
same,outcome,[2],inactive
same,Potency,[3],inactive
same,Potency,[4],inactive
same,outcome,[5],inactive
same,Potency,[6],inactive
same,outcome,[7],inactive
same,outcome,[8],inactive
same,outcome,[9],inactive
same,outcome,[10],inactive
same,outcome,[11],inactive
same,outcome,[12],inactive
same,outcome,[13],inactive
same,outcome,[14],inactive
same,outcome,[15],inactive
same,outcome,[16],inactive
same,outcome,[17],inactive
same,outcome,[18],inactive
same,outcome,[19],inactive
same,Potency,[20],inactive
same,Potency,[21],inactive
same,Potency,[22],2.37 µM (active)
same,Potency,[23],3.35 µM (active)
same,Potency,[24],3.76 µM (active)
same,Potency,[25],inactive
same,Potency,[26],inactive
same,outcome,[27],inactive
same,outcome,[28],inactive
same,Potency,[29],inactive
same,Potency,[30],inactive
same,Potency,[31],inactive
same,outcome,[32],inactive
same,Potency,[33],inactive
same,outcome,[34],inactive
same,outcome,[35],inactive
CN1C2CCC1CC(OC(c1ccccc1)c1ccc(Cl)cc1)C2 (configuration not stated),outcome,[2],inactive
same,Potency,[3],29.8 µM (active)
same,Potency,[4],26.6 µM (active)
same,outcome,[5],inactive
same,outcome,[7],inactive
same,outcome,[8],inactive
same,outcome,[9],inactive
same,outcome,[10],inactive
same,outcome,[11],inactive
same,outcome,[12],inactive
same,outcome,[13],inactive
same,outcome,[14],inactive
same,outcome,[15],inactive
same,outcome,[16],inactive
same,outcome,[17],inactive
same,outcome,[18],inactive
same,Potency,[20],21.3 µM (active)
same,Potency,[21],23.9 µM (active)
same,Potency,[22],2.11 µM (active)
same,Potency,[23],2.98 µM (active)
same,Potency,[24],4.22 µM (active)
same,Potency,[25],15.1 µM (active)
same,Potency,[36],21.3 µM (active)
same,outcome,[37],inactive
same,outcome,[38],inactive
same,Potency,[26],4.73 µM (active)
same,Potency,[39],5.96 µM (active)
same,Potency,[29],23.9 µM (active)
same,Potency,[30],inactive
same,Potency,[40],inactive
same,Potency,[41],23.7 µM (active)
same,outcome,[35],inactive
